Laboratory results taken from the supplement of paper PMC3334620.
Over roughly 33,000 sequences, “E-score (-0.5 to 0.5)” has its median near -0.013; the highest 2% begin near 0.3. This is one part of a sample in which the highest values are shown more often than they occur.

molecular target: T1, Msn1 (UniProt P22148); assay: PBM E-score (8-mer binding enrichment) (E-score (-0.5 to 0.5)); higher = stronger / more preferred TF binding; details: protein concentration: 200 nM; construct: GST-full length
T1 sequence: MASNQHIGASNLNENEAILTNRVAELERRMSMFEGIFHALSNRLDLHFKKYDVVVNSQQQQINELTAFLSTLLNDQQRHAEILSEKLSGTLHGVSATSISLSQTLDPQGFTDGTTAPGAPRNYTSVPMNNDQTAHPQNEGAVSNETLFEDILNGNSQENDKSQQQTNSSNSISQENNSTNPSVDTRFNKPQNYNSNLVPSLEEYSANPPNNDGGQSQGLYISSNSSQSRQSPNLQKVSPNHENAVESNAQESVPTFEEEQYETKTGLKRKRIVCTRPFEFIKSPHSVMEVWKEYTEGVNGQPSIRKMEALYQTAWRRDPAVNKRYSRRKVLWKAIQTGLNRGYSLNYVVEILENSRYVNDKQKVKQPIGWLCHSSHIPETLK
In short: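 E-scores (a modified Wilcoxon-Mann-Whitney statistic) were assigned by the Universal PBM Analysis Suite to every ungapped eight-base word pooled with its reverse complement. The input came from universal all-10-mer Agilent arrays made double-stranded by primer extension and probed with GST-tagged yeast transcription factors at about 100-200 nM. Fluorescent anti-GST detected bound protein, and masliner normalised the scans.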

GTACAAAA was tested. Which “PBM E-score” value did it give?
Its value is 0.416.

GACATGCC was tested. Which “PBM E-score” value did it give?
The value was 0.337.

For CTACGACC, which “PBM E-score” value is on record?
The value was -0.119.

How did the “PBM E-score” value turn out when ACAAGGAG was run?
The value was 0.0113.

With TGGGACAA as the sequence, how does the “PBM E-score” value read?
The value was 0.471.

How did the “PBM E-score” value turn out when CTGACATA was run?
The value was 0.269.

How did the “PBM E-score” value turn out when AATGGTCG was run?
The value was -0.0526.

CGTTTGTA was tested. Which “PBM E-score” value did it give?
The value was 0.189.

For AGTGGGAC, which “PBM E-score” value is on record?
Its value is 0.118.

GCATGTAC was tested. Which “PBM E-score” value did it give?
Its value is 0.291.

CGGTGTCC was tested. Which “PBM E-score” value did it give?
Its value is 0.304.

With AGCTTGAT as the sequence, how does the “PBM E-score” value read?
The value was -0.0595.

How did the “PBM E-score” value turn out when ATTGTCGG was run?
Its value is 0.318.

Which “PBM E-score” value does the source give for CCTGATAG here?
Its value is -0.222.

ATCGACCC was tested. Which “PBM E-score” value did it give?
The value was -0.11.

For AGGCAAAA, which “PBM E-score” value is on record?
Its value is 0.163.

With GCATCACA as the sequence, how does the “PBM E-score” value read?
The value was -0.0397.

With CATAGACG as the sequence, how does the “PBM E-score” value read?
Its value is 0.194.

For AGTCCTAA, which “PBM E-score” value is on record?
The value was 0.297.

Which “PBM E-score” value does the source give for CCCAGACC here?
The value was -0.348.

How did the “PBM E-score” value turn out when AATGTTTC was run?
The value was 0.105.

Which “PBM E-score” value does the source give for AGCTTAAT here?
Its value is -0.00074.

Which “PBM E-score” value does the source give for CTATGTTC here?
The value was 0.103.

For CTACAAAA, which “PBM E-score” value is on record?
Its value is 0.0933.

With CAGAATAC as the sequence, how does the “PBM E-score” value read?
Its value is 0.0673.

How did the “PBM E-score” value turn out when CTCTGAGA was run?
Its value is -0.0856.

Which “PBM E-score” value does the source give for GATCCGGA here?
The value was 0.0679.

Which “PBM E-score” value does the source give for GGTCGGTA here?
Its value is 0.0288.

How did the “PBM E-score” value turn out when AACTGAGT was run?
Its value is -0.00489.

How did the “PBM E-score” value turn out when CTACTAGA was run?
Its value is -0.0895.

GCTATGAA was tested. Which “PBM E-score” value did it give?
Its value is -0.00947.

Which “PBM E-score” value does the source give for TTGAGCAA here?
The value was -0.0524.

CTGTCATC was tested. Which “PBM E-score” value did it give?
The value was 0.0737.

With GCGCTAGA as the sequence, how does the “PBM E-score” value read?
The value was -0.116.

How did the “PBM E-score” value turn out when CGGTGTCA was run?
Its value is 0.0418.

How did the “PBM E-score” value turn out when TATAGATA was run?
Its value is 0.0139.

With TCGACACA as the sequence, how does the “PBM E-score” value read?
The value was 0.133.

TGTCTGAA was tested. Which “PBM E-score” value did it give?
Its value is 0.364.

With GCTGTCCC as the sequence, how does the “PBM E-score” value read?
Its value is -0.0712.

CGACAATC was tested. Which “PBM E-score” value did it give?
The value was 0.113.

Which “PBM E-score” value does the source give for ATACAGCA here?
The value was 0.103.

For AATGCGGA, which “PBM E-score” value is on record?
The value was 0.114.

How did the “PBM E-score” value turn out when AGTAGGGG was run?
Its value is -0.202.

AGACATTG was tested. Which “PBM E-score” value did it give?
The value was 0.402.

With AATGACAG as the sequence, how does the “PBM E-score” value read?
The value was 0.151.

With CCTCTCAG as the sequence, how does the “PBM E-score” value read?
The value was -0.339.

Which “PBM E-score” value does the source give for ACACGGAG here?
The value was 0.00035.

Which “PBM E-score” value does the source give for CTTCATCA here?
The value was -0.143.

For AATGACAA, which “PBM E-score” value is on record?
The value was 0.29.

With ACATTTTA as the sequence, how does the “PBM E-score” value read?
The value was 0.377.

For CGACAACA, which “PBM E-score” value is on record?
Its value is 0.204.

For ATTCAGGC, which “PBM E-score” value is on record?
Its value is 0.0647.

Which “PBM E-score” value does the source give for CGAATCGA here?
The value was 0.213.

Which “PBM E-score” value does the source give for CAGAGAAG here?
The value was -0.18.

With ATTGTCCC as the sequence, how does the “PBM E-score” value read?
The value was 0.462.

With CGGTCGCA as the sequence, how does the “PBM E-score” value read?
Its value is -0.0568.

CGTGTACA was tested. Which “PBM E-score” value did it give?
The value was 0.277.

How did the “PBM E-score” value turn out when AAATGTAA was run?
The value was 0.238.

Which “PBM E-score” value does the source give for AGTCGCTA here?
Its value is -0.0278.

AAACGTCC was tested. Which “PBM E-score” value did it give?
The value was 0.317.

With GAGTACTA as the sequence, how does the “PBM E-score” value read?
The value was 0.198.

How did the “PBM E-score” value turn out when AATTGTCA was run?
Its value is 0.359.

With GGGTTAGA as the sequence, how does the “PBM E-score” value read?
The value was -0.178.

CTGTCACA was tested. Which “PBM E-score” value did it give?
Its value is 0.0788.

For GATAGACA, which “PBM E-score” value is on record?
Its value is 0.331.

Which “PBM E-score” value does the source give for ATAAAGTC here?
The value was 0.305.

Which “PBM E-score” value does the source give for AAACAAAC here?
The value was 0.192.

AGTGGGGA was tested. Which “PBM E-score” value did it give?
The value was -0.185.

With CTACATAA as the sequence, how does the “PBM E-score” value read?
Its value is -0.237.

TGGCCAAA was tested. Which “PBM E-score” value did it give?
Its value is 0.0563.

With AAGCATTA as the sequence, how does the “PBM E-score” value read?
Its value is -0.0789.

Which “PBM E-score” value does the source give for AAAGACAT here?
The value was 0.387.

AAATTGTA was tested. Which “PBM E-score” value did it give?
Its value is 0.222.

For GAATTGCC, which “PBM E-score” value is on record?
Its value is 0.0969.

Which “PBM E-score” value does the source give for ATCTATCC here?
The value was -0.0249.

Which “PBM E-score” value does the source give for AGCCCTGC here?
Its value is -0.252.

For AACATAAC, which “PBM E-score” value is on record?
The value was 0.0281.

Which “PBM E-score” value does the source give for AGCCATCC here?
Its value is -0.277.

Which “PBM E-score” value does the source give for CAGCAGAC here?
The value was 0.0732.

How did the “PBM E-score” value turn out when ACGGTCGG was run?
The value was -0.0232.

Which “PBM E-score” value does the source give for ATTTGCGC here?
Its value is 0.104.

Which “PBM E-score” value does the source give for GACGCGAA here?
Its value is 0.0618.

AGTGTCAT was tested. Which “PBM E-score” value did it give?
Its value is 0.112.

Which “PBM E-score” value does the source give for CACATCCC here?
Its value is -0.14.

CGAATAAA was tested. Which “PBM E-score” value did it give?
Its value is 0.309.

Which “PBM E-score” value does the source give for ATTCGGAC here?
The value was 0.339.
